# Test results: PubChem BioAssay (EPA / NIEHS)
# Where “and” joins values, the source holds several entries; their conditions need not be identical. Identical values can stand only once. Inconclusive results are not listed. More than one record can exist for a structure, and the calls need not agree. Calls of active or inactive are those of the source. Rule for the calls, unless noted: active = hit-call score of the fitted dose curve at least 0.9, where 1 is the maximum; inconclusive = response in the unintended direction; inactive = score below 0.9.
# How the values were obtained:
# [1] = target: human Phosphodiesterase 10 (PDE10), PDE10A (gene 10846) (UniProt Q9Y233); test: NVS_ENZ_hPDE10: NovaScreen (NVS) Enzymatic Assay for human Phosphodiesterase 10 (PDE10) (AID 2283195)
# Procedure, shortened: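 Recombinant human PDE10 with fluorescent substrate, 1 h, product separated by electrophoretic mobility shift. Loss of enzyme activity fitted against DMSO; initial screen 25 uM in duplicate, actives run to 50 uM maximum.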
# [2] = target: human Phosphoinositide 3-kinase alpha (PI3Ka), PIK3CA (gene 5290) (UniProt P42336); test: NVS_ENZ_hPI3Ka: NovaScreen (NVS) Enzymatic Assay for human Phosphoinositide 3-kinase alpha (PI3Ka) (AID 2283196)
# Procedure, shortened: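 Duplicate single-point screen (25 uM), then singleton dose-response (max 50 uM) for compounds meeting the threshold. Cell-free kinase reaction, 1 h; fluorescent mobility-shift readout.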
# [3] = CCTE_Padilla_ZF_Score.General: CCTE's 144 Hour Post-fertilization zebrafish Assay Score for General Malformation, Padilla Lab (AID 2284411; active = hit-call score of the fitted dose curve at least 0.9, where 1 is the maximum; inactive = score below 0.9)
# Procedure, shortened: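 Wild-type zebrafish embryos were plated singly at 6-8 hpf in 10% Hanks' and exposed in sealed wells at 26C until rinsed on 5 dpf. At 6 dpf two blinded assessors scored mortality, hatching and malformations by stereomicroscopy; gain-of-signal versus DMSO.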
# [4] = target: Bile acid receptor (Homo sapiens) (UniProt Q96RI1); test: OT_FXR_FXRSRC1_0480: Odyssey Thera (OT) 8-hour HEK293T Protein-Complementation Assay for Farnesoid X receptor/SRC-1 Co-activator (AID 2283383)
# Procedure, shortened: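 HEK293T protein-fragment complementation assay: FXR and SRC-1 coactivator are fused to reporter fragments, and their interaction restores a fluorescent reporter. Readout was taken 8 h after dosing, with gain of signal fit relative to DMSO.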
# [5] = CEETOX_H295R_OHPREG: CeeTox H295R High-throughput Steroidogenesis Assay for OH-Pregnenolone (OHPREG) (AID 2283434; active = hit-call score of the fitted dose curve at least 0.9, where 1 is the maximum; inactive = score below 0.9); details: actives raise or lower the signal
# Procedure, shortened: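 H295R cells pre-stimulated 48 h with 10 uM forskolin, then exposed 48 h to chemical in 0.1% DMSO. 17alpha-hydroxypregnenolone in medium quantified by MTBE extraction and HPLC-MS/MS; bidirectional fit versus DMSO, viability checked by MTT.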
# [6] = CEETOX_H295R_OHPROG: CeeTox H295R High-throughput Steroidogenesis Assay for OH-Progesterone (OHPROG) (AID 2283435; active = hit-call score of the fitted dose curve at least 0.9, where 1 is the maximum; inactive = score below 0.9;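 for AC50: human adrenal H295R cells primed 48 h with 10 µM forskolin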); details: actives raise or lower the signal
# Procedure, shortened: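 H295R adrenal cells prestimulated 48 h with 10 uM forskolin, then exposed 48 h to chemical (0.1% DMSO final). 17alpha-hydroxyprogesterone in medium quantified by HPLC-MS/MS; bidirectional fit versus DMSO, with MTT viability measured in the same wells.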
# [7] = CCTE_Deisenroth_AIME_384WELL_CTox_Active: Cytotoxicity Assessment (CTOX) in CCTE's 384-well Estrogen Receptor Transactivation Assay with AIME metabolic competence (metabolism positive), Deisenroth Lab (AID 2284037);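 note: chemicals first conditioned 2 h by alginate-bound induced rat liver S9 before cells; activity means signal loss indicating cell death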
# Procedure, shortened: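 Chemicals pre-incubated 2 hours with alginate-immobilised phenobarbital/beta-naphthoflavone-induced male Sprague Dawley rat liver S9, then conditioned medium applied 24 hour to VM7Luc4E2 cells. Viability by fluorogenic protease substrate; 10-point series 0.002 - 200 uM.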
# [8] = CCTE_Deisenroth_AIME_384WELL_CTox_Inactive: Cytotoxicity Assessment (CTOX) in CCTE's 384-well Estrogen Receptor Transactivation Assay without AIME metabolic competence (metabolism negative), Deisenroth Lab (AID 2284039);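 note: cell viability via live-cell protease substrate cleaved to fluorescent probe; cells exposed 24 h to medium preincubated 2 h with alginate-water beads without S9; loss of fluorescence signal means loss of viability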
# Procedure, shortened: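 Fluorescence from a live-cell protease substrate, read after 24 h in VM7Luc4E2 cells, indicated viability. Test medium came from a 2 h AIME step without hepatic S9 (alginate-water microspheres); concentrations spanned 0.002 - 200 uM, single technical replicate per run.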
# [9] = target: Androgen Receptor/SRC-1 Co-activator, AR (gene 367) (UniProt P10275); test: OT_AR_ARSRC1_0960: Odyssey Thera (OT) 16-hour HEK293T Protein-Complementation Assay for Androgen Receptor/SRC-1 Co-activator (AID 2283353);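 note: actives raise the signal above DMSO so potency reflects increased AR and SRC-1 complex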
# Procedure, shortened: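 HEK293T cells stably expressing AR and SRC-1 fused to Venus YFP fragments, imaged 16 h after dosing. Nuclear/cytoplasmic fluorescence ratio at 488 nm from at least 400 cells per image; gain of signal relative to DMSO.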
# [10] = target: Androgen Receptor/SRC-1 Co-activator, AR (gene 367) (UniProt P10275); test: OT_AR_ARSRC1_0480: Odyssey Thera (OT) 8-hour HEK293T Protein-Complementation Assay for Androgen Receptor/SRC-1 Co-activator (AID 2283354);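 note: hits raise the complementation signal above DMSO so AC50 marks enhancers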
# Procedure, shortened: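 HEK293T cells stably expressing AR and SRC-1 fused to Venus YFP fragments, imaged 8 h after dosing. Complementation fluorescence scored as nuclear/cytoplasmic ratio at 488 nm in at least 400 cells per image; gain fitted versus DMSO.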
# [11] = target: Agonist Androgen Response Element (ARE), AR (gene 367) (UniProt P10275); test: OT_AR_ARELUC_AG_1440: Odyssey Thera (OT) 24-hour CHO-K1 Luciferase Assay for Agonist Androgen Response Element (ARE) (AID 2283379)
# Procedure, shortened: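 CHO-K1 cells carrying an ARE-driven luciferase reporter were exposed to compounds for 24 h. Luminescence was then read after adding a D-luciferin/ATP mix, and activity was scored as a gain in signal over DMSO vehicle.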
# [12] = target: Nucleoli Translocation, AR (gene 367) (UniProt P10275); test: UPITT_HCI_U2OS_AR_TIF2_Nucleoli_Antagonist: University of Pittsburgh U2OS Androgen Receptor-Transcriptional Intermediary Factor 2 (AR-TIF2) Antagonism High Content Imaging Assay for Nucleoli Translocation (AID 2283997)
# Procedure, shortened: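 U2OS cells co-expressing red-fluorescent-tagged human AR and green-fluorescent-tagged TIF2, imaged by high-content microscopy for nucleolar red fluorescence. Antagonist mode against DHT; primary screen at 20 uM final (0.2% DMSO).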
# [13] = target: Nucleoli Translocation, AR (gene 367) (UniProt P10275); test: UPITT_HCI_U2OS_AR_TIF2_Nucleoli_Agonist: University of Pittsburgh U2OS Androgen Receptor-Transcriptional Intermediary Factor 2 (AR-TIF2) Agonism High Content Imaging Assay for Nucleoli Translocation (AID 2283998)
# Procedure, shortened: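 Red-tagged human androgen receptor co-expressed with GFP-tagged TIF2 serves as the binding reporter. Primary testing used 20 uM final (0.2% DMSO); follow-up dose response covered 0.195 to 50 uM final (0.5% DMSO).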
# [14] = target: Ratio of Nucleoli Translocation and Cytoplasm, AR (gene 367) (UniProt P10275); test: UPITT_HCI_U2OS_AR_TIF2_Nucleoli_Cytoplasm_Ratio_Antagonist: University of Pittsburgh U2OS Androgen Receptor-Transcriptional Intermediary Factor 2 (AR-TIF2) Antagonism High Content Imaging Assay for Ratio of Nucleoli Translocation and Cytoplasm (AID 2283999);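 note: antagonists lower the DHT-driven ratio of nucleolar to cytoplasmic red signal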
# Procedure, shortened: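 U2OS cells co-expressing RFP-tagged human AR and GFP-tagged TIF2, antagonist mode with DHT as baseline. Nucleolar-to-cytoplasmic red fluorescence ratio imaged by high-content microscopy; final compound 20 uM (0.2% DMSO) primary, 0.195–50 uM (0.5% DMSO) concentration-response.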
# [15] = target: Ratio of Nucleoli Translocation and Cytoplasm, AR (gene 367) (UniProt P10275); test: UPITT_HCI_U2OS_AR_TIF2_Nucleoli_Cytoplasm_Ratio_Agonist: University of Pittsburgh U2OS Androgen Receptor-Transcriptional Intermediary Factor 2 (AR-TIF2) Agonism High Content Imaging Assay for Ratio of Nucleoli Translocation and Cytoplasm (AID 2284000);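 note: hits raise the red nucleolar to cytoplasm ratio above vehicle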
# Procedure, shortened: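 U2OS cells expressing RFP-tagged human AR and GFP-tagged TIF2; high-content imaging ratio of nucleolar to cytoplasmic red fluorescence, fitted as gain of signal vs DMSO. Single point at 20 uM final (0.2% DMSO); concentration-response 0.195-50 uM final (0.5% DMSO).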
# [16] = target: human Ephrin type-A Receptor 1 (EphA1), EPHA1 (gene 2041) (UniProt P21709); test: NVS_ENZ_hEphA1: NovaScreen (NVS) Enzymatic Assay for human Ephrin type-A Receptor 1 (EphA1) (AID 2283158);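 note: activity is signal loss versus DMSO meaning EphA1 kinase inhibition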
# Procedure, shortened: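 Biochemical kinase assay run cell-free; 1 h incubation; readout is fluorescence with mobility-shift separation of product. Concentration-response up to 50 uM for actives from a 25 uM screen.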
# [17] = target: human Matrix Metalloproteinase-9 (MMP9), MMP9 (gene 4318) (UniProt P14780); test: NVS_ENZ_hMMP9: NovaScreen (NVS) Enzymatic Assay for human Matrix Metalloproteinase-9 (MMP9) (AID 2283190);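 note: cell-free recombinant MMP9 protease activity read by fluorescent substrate signal; active means inhibition seen as loss of fluorescence signal versus DMSO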
# Procedure, shortened: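 Screening concentration 25 uM, duplicate wells, then dose series for confirmation. Cell-free enzymatic reaction measured by fluorescence intensity 1 h post-dosing; decreased signal versus DMSO taken as activity.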
# [18] = system: Sodium/Iodide Symporter (NIS), SLC5A5 (gene 6528); test: CPHEA_Stoker_NIS_Inhibition_RAIU: CPHEA's Radioactive Iodide Uptake (RAIU) Assay for Sodium/Iodide Symporter (NIS) Inhibition, Stoker and Laws Labs (AID 2283841)
# Procedure, shortened: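 Test chemicals, six concentrations from 0.001 to 100uM in 0.5% DMSO, were co-incubated with carrier-free 125I (final 329pM) on hNIS-HEK293T-EPA monolayers in pH 7.4 HEPES-buffered HBSS. Plates stood 2 hours at room temperature, then were washed cold and counted.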
# [19] = target: bovine Estrogen Receptor (ER), ESR1 (gene 407238) (UniProt P49884); test: NVS_NR_bER: NovaScreen (NVS) Nuclear Receptor Binding Assay for bovine Estrogen Receptor (ER) (AID 2283345);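 note: actives lower the bound radioligand count which means they displace the ER ligand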
# Procedure, shortened: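 Bovine uterine membranes; tritiated or iodinated radioligand; competitive displacement; 18 h; scintillation read; DMSO negative control; 25 uM duplicates, then concentration series for actives.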
# [20] = target: Estrogen receptor (Homo sapiens) (UniProt P03372); test: NVS_NR_hER: NovaScreen (NVS) Nuclear Receptor Binding Assay for human Estrogen Receptor (ER) (AID 2283348)
# Procedure, shortened: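 Radioligand competitive displacement binding to estrogen receptor from MCF7 extract, cell-free; 18 h after dosing, scintillation read-out. Primary screen in duplicate at 25 uM; actives followed up in concentration series; loss of signal vs DMSO.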
# Sequence of human Ephrin type-A Receptor 1 (EphA1), EPHA1 (gene 2041) (P21709 whole entry, looked up): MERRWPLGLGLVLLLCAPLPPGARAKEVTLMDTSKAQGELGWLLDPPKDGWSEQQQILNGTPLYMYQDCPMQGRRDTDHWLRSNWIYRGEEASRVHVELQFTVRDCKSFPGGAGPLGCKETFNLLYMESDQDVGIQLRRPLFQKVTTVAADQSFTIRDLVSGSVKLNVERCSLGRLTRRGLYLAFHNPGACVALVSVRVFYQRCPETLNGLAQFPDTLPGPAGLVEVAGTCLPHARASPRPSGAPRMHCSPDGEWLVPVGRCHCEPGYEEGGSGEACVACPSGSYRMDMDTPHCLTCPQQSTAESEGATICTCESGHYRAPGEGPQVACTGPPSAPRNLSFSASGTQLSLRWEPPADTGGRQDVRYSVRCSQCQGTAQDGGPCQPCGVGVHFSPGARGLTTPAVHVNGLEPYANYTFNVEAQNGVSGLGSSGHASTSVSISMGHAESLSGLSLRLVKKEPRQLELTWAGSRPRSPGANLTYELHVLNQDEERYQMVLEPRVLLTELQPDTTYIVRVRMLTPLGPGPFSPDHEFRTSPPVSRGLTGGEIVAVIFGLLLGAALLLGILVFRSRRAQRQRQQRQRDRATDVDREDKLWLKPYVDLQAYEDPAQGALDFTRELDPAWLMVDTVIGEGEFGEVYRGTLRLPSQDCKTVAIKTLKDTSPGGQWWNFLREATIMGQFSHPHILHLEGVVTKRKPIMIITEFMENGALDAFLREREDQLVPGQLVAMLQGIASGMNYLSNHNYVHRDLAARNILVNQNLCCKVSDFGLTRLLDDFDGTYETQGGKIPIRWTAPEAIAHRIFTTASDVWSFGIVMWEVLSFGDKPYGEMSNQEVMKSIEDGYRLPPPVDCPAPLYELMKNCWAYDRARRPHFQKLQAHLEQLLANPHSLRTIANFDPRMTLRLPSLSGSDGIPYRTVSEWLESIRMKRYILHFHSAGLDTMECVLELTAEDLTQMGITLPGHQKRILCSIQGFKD
# Sequence of human Phosphoinositide 3-kinase alpha (PI3Ka), PIK3CA (gene 5290) (P42336 whole entry, looked up): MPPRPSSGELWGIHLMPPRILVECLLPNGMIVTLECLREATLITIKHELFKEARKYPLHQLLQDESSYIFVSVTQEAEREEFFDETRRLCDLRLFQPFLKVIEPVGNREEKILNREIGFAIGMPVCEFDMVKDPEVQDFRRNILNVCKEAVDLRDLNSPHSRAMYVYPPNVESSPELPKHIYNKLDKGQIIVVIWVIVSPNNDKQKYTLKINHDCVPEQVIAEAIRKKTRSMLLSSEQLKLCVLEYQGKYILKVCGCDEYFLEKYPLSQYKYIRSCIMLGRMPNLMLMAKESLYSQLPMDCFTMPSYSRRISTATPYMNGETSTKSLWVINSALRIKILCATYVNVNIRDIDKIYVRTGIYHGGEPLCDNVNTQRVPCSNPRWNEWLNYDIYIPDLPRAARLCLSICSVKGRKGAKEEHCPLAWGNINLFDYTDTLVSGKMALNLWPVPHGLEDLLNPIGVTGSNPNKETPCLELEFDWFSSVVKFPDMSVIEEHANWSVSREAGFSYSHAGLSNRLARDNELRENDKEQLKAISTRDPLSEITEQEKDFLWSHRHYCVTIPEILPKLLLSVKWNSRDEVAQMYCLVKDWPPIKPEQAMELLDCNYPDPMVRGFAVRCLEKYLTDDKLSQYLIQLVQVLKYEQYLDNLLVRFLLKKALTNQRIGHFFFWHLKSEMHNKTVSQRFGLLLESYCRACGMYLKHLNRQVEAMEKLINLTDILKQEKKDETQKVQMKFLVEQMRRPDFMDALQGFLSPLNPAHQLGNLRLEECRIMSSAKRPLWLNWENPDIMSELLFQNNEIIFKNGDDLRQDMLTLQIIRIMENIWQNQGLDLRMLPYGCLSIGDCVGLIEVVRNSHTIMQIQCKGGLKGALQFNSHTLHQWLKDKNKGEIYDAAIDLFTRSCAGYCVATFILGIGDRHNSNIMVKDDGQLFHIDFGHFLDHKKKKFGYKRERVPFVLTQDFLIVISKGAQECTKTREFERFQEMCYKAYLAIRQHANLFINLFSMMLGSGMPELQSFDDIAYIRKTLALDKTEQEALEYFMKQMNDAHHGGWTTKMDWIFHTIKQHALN
# Sequence of Androgen Receptor/SRC-1 Co-activator, AR (gene 367) (P10275 whole entry, looked up, the tested form may be a part): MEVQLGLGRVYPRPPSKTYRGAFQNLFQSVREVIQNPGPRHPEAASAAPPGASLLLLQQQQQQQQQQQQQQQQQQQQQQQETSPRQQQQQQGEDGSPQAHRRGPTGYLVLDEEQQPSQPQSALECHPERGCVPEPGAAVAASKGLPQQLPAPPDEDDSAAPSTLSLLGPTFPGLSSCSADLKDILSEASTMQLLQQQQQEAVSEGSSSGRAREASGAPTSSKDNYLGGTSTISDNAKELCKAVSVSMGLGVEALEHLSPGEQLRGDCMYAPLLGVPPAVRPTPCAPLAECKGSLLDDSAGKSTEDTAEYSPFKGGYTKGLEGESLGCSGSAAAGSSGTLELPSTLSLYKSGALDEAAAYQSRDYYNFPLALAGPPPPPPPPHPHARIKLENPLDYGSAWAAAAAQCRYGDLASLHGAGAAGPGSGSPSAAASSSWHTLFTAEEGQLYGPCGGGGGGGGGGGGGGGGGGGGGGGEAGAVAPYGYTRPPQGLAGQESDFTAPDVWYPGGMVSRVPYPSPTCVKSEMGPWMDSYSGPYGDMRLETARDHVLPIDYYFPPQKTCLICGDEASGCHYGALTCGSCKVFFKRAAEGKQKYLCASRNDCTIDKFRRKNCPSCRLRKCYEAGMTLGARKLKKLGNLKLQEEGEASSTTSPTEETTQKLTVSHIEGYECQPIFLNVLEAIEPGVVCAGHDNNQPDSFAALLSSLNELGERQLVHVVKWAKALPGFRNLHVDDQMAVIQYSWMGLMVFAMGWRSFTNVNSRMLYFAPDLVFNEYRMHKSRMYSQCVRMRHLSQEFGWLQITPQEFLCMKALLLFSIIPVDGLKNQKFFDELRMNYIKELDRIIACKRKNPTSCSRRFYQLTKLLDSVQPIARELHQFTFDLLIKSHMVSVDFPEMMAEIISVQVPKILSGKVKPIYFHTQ
# Sequence of Nucleoli Translocation, AR (gene 367) (P10275 whole entry, looked up): as the sequence (P10275 whole entry, looked up, the tested form may be a part) above
# Sequence of Ratio of Nucleoli Translocation and Cytoplasm, AR (gene 367) (P10275 whole entry, looked up): as the sequence (P10275 whole entry, looked up, the tested form may be a part) above
# Sequence of Agonist Androgen Response Element (ARE), AR (gene 367) (P10275 whole entry, looked up): as the sequence (P10275 whole entry, looked up, the tested form may be a part) above
# Sequence of Bile acid receptor (Homo sapiens) (Q96RI1 whole entry, looked up, the tested form may be a part): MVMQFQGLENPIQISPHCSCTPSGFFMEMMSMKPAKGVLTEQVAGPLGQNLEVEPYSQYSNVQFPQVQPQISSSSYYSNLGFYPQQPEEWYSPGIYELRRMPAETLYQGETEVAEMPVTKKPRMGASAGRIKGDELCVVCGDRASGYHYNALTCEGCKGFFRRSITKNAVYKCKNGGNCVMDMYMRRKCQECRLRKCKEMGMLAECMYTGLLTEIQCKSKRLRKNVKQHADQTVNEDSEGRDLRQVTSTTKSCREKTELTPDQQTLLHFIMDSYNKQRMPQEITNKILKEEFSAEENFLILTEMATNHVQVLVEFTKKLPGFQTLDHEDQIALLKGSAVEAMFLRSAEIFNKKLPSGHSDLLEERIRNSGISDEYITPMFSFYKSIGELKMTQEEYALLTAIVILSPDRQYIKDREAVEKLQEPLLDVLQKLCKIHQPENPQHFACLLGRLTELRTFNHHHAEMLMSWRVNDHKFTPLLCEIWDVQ
# Sequence of human Phosphodiesterase 10 (PDE10), PDE10A (gene 10846) (Q9Y233 whole entry, looked up): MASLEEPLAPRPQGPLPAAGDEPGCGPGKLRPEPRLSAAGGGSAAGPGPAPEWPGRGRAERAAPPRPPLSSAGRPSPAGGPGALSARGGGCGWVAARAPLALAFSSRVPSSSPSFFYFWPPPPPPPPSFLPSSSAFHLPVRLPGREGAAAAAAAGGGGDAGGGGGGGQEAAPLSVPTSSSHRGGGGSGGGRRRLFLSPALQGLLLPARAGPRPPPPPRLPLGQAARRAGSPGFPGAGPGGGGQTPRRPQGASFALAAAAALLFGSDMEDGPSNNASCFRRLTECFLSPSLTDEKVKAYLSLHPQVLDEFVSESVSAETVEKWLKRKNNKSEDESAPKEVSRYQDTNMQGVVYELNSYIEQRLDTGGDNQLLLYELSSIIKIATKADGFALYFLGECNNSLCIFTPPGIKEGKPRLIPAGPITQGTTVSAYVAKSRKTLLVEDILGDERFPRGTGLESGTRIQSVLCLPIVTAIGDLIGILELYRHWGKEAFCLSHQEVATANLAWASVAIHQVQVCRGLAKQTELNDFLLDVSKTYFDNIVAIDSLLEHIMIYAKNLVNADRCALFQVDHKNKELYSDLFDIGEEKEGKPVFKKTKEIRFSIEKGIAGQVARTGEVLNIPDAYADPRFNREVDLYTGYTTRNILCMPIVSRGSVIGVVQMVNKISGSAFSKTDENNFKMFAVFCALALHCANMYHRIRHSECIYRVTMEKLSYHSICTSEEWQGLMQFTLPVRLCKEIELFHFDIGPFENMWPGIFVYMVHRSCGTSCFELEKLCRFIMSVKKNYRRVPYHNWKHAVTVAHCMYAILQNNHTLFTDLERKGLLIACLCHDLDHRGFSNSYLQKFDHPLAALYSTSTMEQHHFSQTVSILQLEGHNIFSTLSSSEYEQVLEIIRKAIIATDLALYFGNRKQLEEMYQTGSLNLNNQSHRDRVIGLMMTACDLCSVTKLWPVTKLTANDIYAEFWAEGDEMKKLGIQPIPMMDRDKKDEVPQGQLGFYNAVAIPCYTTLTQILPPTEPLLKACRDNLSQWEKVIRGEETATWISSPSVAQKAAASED
compound,measurement,setting,value
O=c1c2ccccc2c(=O)c2c1cc(Cl)c1[nH]c3c([nH]c12)c(Cl)cc1c(=O)c2ccccc2c(=O)c13,outcome,[1],inactive
same,AC50,[2],4.37 µM (active)
same,outcome,[3],inactive
O=C(NC(=O)c1c(F)cccc1F)Nc1ccc(Oc2ccc(C(F)(F)F)cc2Cl)cc1F,AC50,[4],56.3 µM (active)
same,AC50,[5],12.4 µM (active)
same,AC50,[6],1.37 µM (active)
same,outcome,[7],inactive
CCOP(O)OCC,outcome,[8],inactive
Cc1ccc(C)c2ccccc12,outcome,[9],inactive
same,outcome,[10],inactive
same,outcome,[11],inactive
same,outcome,[4],inactive
same,outcome,[12],inactive
same,outcome,[13],inactive
same,outcome,[14],inactive
same,outcome,[15],inactive
same,outcome,[7],inactive
same,outcome,[8],inactive
CC(C)C(=O)Cl,outcome,[1],inactive
CCCOC(=O)c1ccccc1C(=O)OCCC,outcome,[3],inactive
O=P1(NCCCl)OCCCN1CCCl (stereo not drawn),outcome,[16],inactive
COC(C)(C)CCC[C@H](C)C/C=C/C(C)=C/C(=O)OC(C)C,outcome,[1],inactive
same,outcome,[2],inactive
C[N+](=O)[O-],AC50,[17],1.45 µM (active)
Cc1ccccc1CCl,outcome,[2],inactive
Cc1ccc(OP(=O)(Oc2ccc(C)cc2)Oc2ccc(C)cc2)cc1 (tested in a mixture with another compound),outcome,[5],inactive
same,outcome,[6],inactive
same,outcome,[18],inactive
same,AC50,[3],2.6 µM (active)
O=C(O)CCCc1ccc(N(CCCl)CCCl)cc1,outcome,[16],inactive
O=C=Nc1ccccc1,AC50,[5],0.499 µM (active)
same,outcome,[6],inactive
ClCC(Cl)Cl,outcome,[2],inactive
CN(C)N,outcome,[9],inactive
same,outcome,[10],inactive
same,outcome,[11],inactive
same,outcome,[12],inactive
same,outcome,[13],inactive
same,outcome,[14],inactive
same,outcome,[15],inactive
same,outcome,[8],inactive
O=C1Nc2ccc(Cl)cc2C(c2ccccc2)=NC1O (stereo not drawn),outcome,[4],inactive
same,outcome,[18],inactive
BrCBr,outcome,[16],inactive
N#Cc1cccc(C#N)c1,AC50,[17],7.24 µM (active)
O=[N+]([O-])c1cc(C(F)(F)F)c(Cl)c([N+](=O)[O-])c1Cl,outcome,[19],inactive
same,outcome,[20],inactive
CCC[N+](=O)[O-],AC50,[16],25 µM (active)
same,AC50,[17],6.06 µM (active)
c1ccc2c(c1)CCCC2,outcome,[9],inactive
same,outcome,[10],inactive
same,outcome,[11],inactive
same,outcome,[4],inactive
same,outcome,[12],inactive
same,outcome,[15],inactive
CNC(=O)Oc1cc(C)c(SC)c(C)c1,outcome,[5],inactive
same,outcome,[6],inactive
same,AC50,[12],24 µM (active) and 26.6 µM (active)
same,AC50,[13],50 µM (active)
same,outcome,[13],inactive
same,outcome,[14],inactive
same,AC50,[15],71.1 µM (active)
same,outcome,[15],inactive
O=[N+]([O-])O,outcome,[18],inactive
O=C(O)c1cc[c]([Hg][Cl])cc1,outcome,[19],inactive
same,outcome,[20],inactive
CCC(C)(C)O,outcome,[16],inactive
CC(=O)/C=C/c1ccccc1,outcome,[16],inactive
